Source: PubChem
Shown is part of a subset that was picked to be rich in hits.
FECH inh: blocks human mitochondrial ferrochelatase activity | actives 3.3% (n = 20,000) | P22830 | AID 1671448 | purified FECH, Ni-mesoporphyrin absorbance 550 nm | calls only at 10 µM (by protocol);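 active = enzyme reaction rate more than 3 SD below the solvent-only control wells on the same plate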;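 note: lower slope than DMSO wells means FECH inhibition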
Target sequence (P22830 whole entry, looked up): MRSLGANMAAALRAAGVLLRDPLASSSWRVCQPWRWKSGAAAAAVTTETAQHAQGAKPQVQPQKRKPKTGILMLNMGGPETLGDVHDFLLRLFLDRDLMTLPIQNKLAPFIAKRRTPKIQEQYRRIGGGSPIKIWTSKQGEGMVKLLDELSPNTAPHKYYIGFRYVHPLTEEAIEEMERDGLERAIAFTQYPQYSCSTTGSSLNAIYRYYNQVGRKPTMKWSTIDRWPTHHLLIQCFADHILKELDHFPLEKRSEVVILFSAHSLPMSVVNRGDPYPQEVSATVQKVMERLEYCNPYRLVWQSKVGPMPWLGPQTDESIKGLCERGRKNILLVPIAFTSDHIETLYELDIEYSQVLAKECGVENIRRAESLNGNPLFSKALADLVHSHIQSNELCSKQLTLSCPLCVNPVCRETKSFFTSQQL
* hit, by the source's call; i = inactive; + = active, no number.

SMILES	FECH inh
COc1cccc(-c2cc(N3CCN(S(=O)(=O)c4cc(OC)ccc4OC)CC3)ncn2)c1	+
Cc1ccccc1-c1cc(O)c2c(c1)CN(c1ncnc3[nH]ccc13)CCO2	i
NS(=O)(=O)c1ccc(NC(=O)CN2C(=O)c3ccccc3S2(=O)=O)cc1	i
COc1ccc(CNc2nc3nc(CN4CCC(C)CC4)cc(=O)n3[nH]2)cc1	i
CN(CCC(C)(C)O)Cc1cccc(Cl)c1F	+
Cc1nn(C(C)C)c(C)c1CN(C)CC(=O)NCc1ccccc1F	i
CCc1cc(Sc2ccccc2NC(=O)c2cccc(OC)c2)n2nc(C)nc2n1	i
O=C(CN1CCCN(Cc2ccccc2Cl)S1(=O)=O)Nc1ccc(F)c(Cl)c1	+
COc1ccc(Cl)cc1S(=O)(=O)NCCn1c(-c2ccc(C)cc2)nc2cccnc21	+
O=C(NC1CCCC1)c1nc[nH]c1C(=O)NCc1ccccc1	i
O=C(CN1CCCN(Cc2ccccc2Cl)S1(=O)=O)Nc1ccccc1	i
Cc1ccc(CN2CCCN(CC(=O)Nc3ccc(C)cc3C)S2(=O)=O)cc1	i
CCc1ccccc1NCc1nc2nc3c(c(=O)n2[nH]1)CCC3	+
COc1ccc(CNS(=O)(=O)c2cc(N3C(=O)CCS3(=O)=O)ccc2OC)cc1	i
Cn1c(=O)n(CC(=O)N2CCCCC2)c(=O)c2cnc(-c3ccccc3)nc21	i
O=C1c2cccnc2CN1CCc1csc(-c2ncccn2)n1	i
COc1ccc(Nc2nc(NCCCO)nc3c2cnn3-c2ccccc2)cc1	i
CCc1ccc(NC(=O)CN2CCN(Cc3ccc(F)cc3Cl)S2(=O)=O)cc1	i
COCCN(Cc1ccccc1F)Cc1ccnc2ccccc12	i
Cc1cccc(N2CCN(C(=O)c3nc4ccccc4n(C)c3=O)CC2C)c1 (stereo not drawn)	+
CCOc1ccc(Br)cc1S(=O)(=O)N1CCN(c2nc(C)cc(N(C)C)n2)CC1	i
Cc1cccc(NCc2cc(=O)n3[nH]c(NCc4ccccc4Cl)nc3n2)c1C	i
Cc1cc(C)n2nc(CN(C(=O)c3ccc(F)cc3)c3ccccc3Cl)nc2n1	i
CCC(=O)Nc1ccc(S(=O)(=O)NCc2nc3cccnc3n2C(C)C)cc1	i
CCN(Cc1ccccc1)S(=O)(=O)c1cc(C(=O)N2CCCC2)cs1	i
SMILES	FECH inh
Cn1cc(-c2c(-c3ccccc3)ncn2CCN2CCCOC2=O)cn1	i
COc1ccc(NC(=O)CSc2cc(N3CCCCC3)ncn2)cc1	i
CN1CCNC(=O)C12CCN(C(=O)c1cc(=O)c3ccccc3[nH]1)CC2	i
CCC(=O)Nc1nc2n(n1)C(c1ccccc1Cl)C=C(c1ccc(Cl)cc1)N2 (stereo not drawn)	i
CCN(CC)C(=O)c1ccccc1NC(=O)CN1c2ccc(F)cc2-c2ccccc2S1(=O)=O	+
CC(=O)Nc1nc2n(n1)C(c1ccc(Cl)cc1)C=C(c1ccc(Cl)cc1)N2 (stereo not drawn)	i
CC(C)Cc1ncc2c(n1)CN(C(=O)c1ccc(S(C)(=O)=O)cc1)C2	i
COc1ccc(NS(=O)(=O)c2cc(N3C(=O)CCS3(=O)=O)ccc2OC)cc1	i
CCn1c(=O)n(Cc2ccc(Cl)cc2)c(=O)c2cnc(-c3ccc(OC)cc3)nc21	i
CC(=O)Nc1c2n(c3ccccc13)CC(C)(C(=O)NCCC(C)C)N(Cc1ccc(Cl)cc1)C2=O (stereo not drawn)	i
CC(=O)N1CCCCC1C1=CCCN(CCSc2ccccc2)C1 (stereo not drawn)	i
CCc1ccc(NC(=O)NCCc2nc3cccnc3n2Cc2ccc(C)cc2)cc1	i
Cc1ccc2cc(-c3noc(CCC(=O)N4CCCC(C)C4)n3)c(=O)[nH]c2c1 (stereo not drawn)	i
CSc1cccc(NC(=O)CN2CCN(Cc3ccccc3)S2(=O)=O)c1	i
Cc1cc(COc2ccccc2)oc1C(=O)N1CC(n2cccn2)C1	i
O=C(NCCc1cnc[nH]1)c1ccc(CN2C(=O)CCn3nccc32)cc1	i
CC(C)OCCCNC(=O)Cn1c(=O)c2cnc(-c3ccccc3)nc2n(C)c1=O	i
COC(=O)c1cc2ccsc2n1CC(=O)Nc1cccc(OC)c1	i
COc1ccc2c(c1)c(C(=O)N1CCn3c(C(N)=O)cnc3C1)c(C)n2C	i
Cc1ccoc1C(=O)N1CCNCC1C(=O)Nc1ccc(F)cc1 (stereo not drawn)	i
Cn1ccn2ncc(C(=O)NCCc3ccccn3)c12	+
CN(C)CC1(O)CCCN(C(=O)CCc2ccc(N(C)C)cc2)CC1 (stereo not drawn)	i
COc1ccc(Nc2cc(C)nc(Nc3ccc(NC(=O)c4ccc(C(C)(C)C)cc4)cc3)n2)cc1	i
CCOCCCNC(=O)C1CCN(c2ccc(-c3cccc(C)c3)nn2)CC1	i
COc1cccc(Cl)c1-c1ccc(CN2CCCCC2)cn1	i
SMILES	FECH inh
Cc1ccc(F)cc1CNC(=O)c1cc(Cn2ccc3ccccc32)[nH]n1	i
NS(=O)(=O)c1ccc(NC(=O)c2c(-c3ccccc3)c(-c3ccccc3)n[nH]c2=O)cc1	i
CC(C)Cn1c(CNS(=O)(=O)c2cccc([N+](=O)[O-])c2)nc2cccnc21	i
CCN1C(SCC(=O)Nc2ccc3c(c2)OCCO3)=NS(=O)(=O)c2ccccc21	i
O=S(=O)(NCc1nc2cccnc2n1C1CCCC1)c1ccccc1	i
CCCc1cc(C(=O)N2CC[C@@H](c3sccc3C)[C@H](O)C2)no1	i
CCOC(=O)c1ccccc1NC(=O)N1CCC(n2cnc3cccnc32)CC1	i
CCOc1ccccc1C(=O)Nc1ccccc1Sc1c(C)c(C)nc2ncnn12	i
Cc1ccc(NC(=O)CSc2cc(N3CCCCC3)ncn2)cc1F	i
CCc1nccc(-c2c(-c3ccccc3)ncn2CC2(CO)CCOCC2)n1	i
O=C(Nc1nc2n(n1)C(c1ccccc1Cl)C=C(c1ccc(Cl)cc1)N2)c1cccnc1 (stereo not drawn)	i
c1cncc(-c2nc(CCNCc3nc(-c4ccco4)no3)cs2)c1	+
CCCC(=O)N(Cc1nc2nc(C)cc(C)n2n1)c1cccc(Cl)c1	i
CC1CCCN(C(=O)c2[nH]cnc2C(=O)NCc2ccccc2)C1 (stereo not drawn)	i
CCCc1c(C)nc2ncnn2c1Sc1ccc(NC(=O)c2ccc(OC)c(OC)c2)cc1	+
CC(CNC1CCN(C(=O)c2ccccc2)CC1)N(C)c1ccccc1 (stereo not drawn)	i
CC(=O)Nc1nc2n(n1)C(c1c(F)cccc1Cl)C=C(c1ccccc1)N2 (stereo not drawn)	+
COc1ccc(CNc2nc3nc(CNc4ccccc4F)cc(=O)n3[nH]2)cc1	i
CC(Cc1cnccn1)NC(=O)c1cc(-c2ccccc2)nn1C (stereo not drawn)	i
Cc1ccccc1Nc1nc(NCCCOC(C)C)nc2c1cnn2-c1ccccc1	i
Cc1ccsc1-c1nccn1CC(c1ccccn1)N1CCOCC1 (stereo not drawn)	i
CCCn1ccnc1CN1CCc2onc(-c3cccc4ccccc34)c2C1	i
Cc1ccc(C(=O)NCC(C)Oc2cccnc2)cc1NC(=O)C1CCCC1 (stereo not drawn)	i
Cc1cccc(NCc2nc3nc4c(c(=O)n3[nH]2)CCC4)c1	+
CCOc1ccc(NCc2cc(=O)n3[nH]c(NCc4ccccc4)nc3n2)cc1	i
CCCCC1CCC(C(=O)Nc2cc(C)nn2-c2ncnc3c2cnn3-c2ccc(C)cc2C)CC1 (stereo not drawn)	i
CCOC(=O)c1ccc(NC(=O)C2CCN(c3ncnc4c3nc3n4CCCCC3)CC2)cc1	i
Cc1ccc(NC(=O)C2CCCCC2)cc1OCc1cc(=O)n2cccc(C)c2n1	+
CN1CCN(C(=O)c2ccc3oc(=O)n(Cc4ccccc4)c3c2)CC1	i
Cc1ccc(N2C(=O)CCS2(=O)=O)cc1S(=O)(=O)Nc1cccc(C)c1C	i
